Data from PubChem BioAssay AID1159580 (chemical genetic matrix, 2015).
Among all 5,500 compounds or so, about 2,000 (36%) were called active. Another 18% or so got no clear call; they are omitted. Cut-off read from the data, not from the text of the source: active = normalized growth mostly below about 0.91 (no sharp cut-off); inconclusive = no clear call, values can overlap the other calls; inactive = mostly above about 0.92. The list shows a part of the results.

Test: chemical genetic growth profiling, strain panel (AID 1159580);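 note: tested at 20 µM; growth read once vehicle control cultures reached saturation at 30 °C; 1 = growth at the plate median or of vehicle wells; lower values mean less growth of the strain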
Details: S. cerevisiae deletion strains, growth OD

Measured: normalized growth

N[C@H](CO)Cc1ccccc1
inactive: locus YAL021C, strain ccr4, active compounds read low 1.01 | locus YAL026C, strain drs2, active compounds read low 1.02 | locus YAL030W, strain snc1, active compounds read low 1.03 | locus YBL061C, strain skt5, active compounds read low 1.03 | locus YBR009C, strain hhf1, active compounds read low 1.03 | locus YBR023C, strain chs3, active compounds read low 1.02 | locus YBR171W, strain sec66, active compounds read low 1.02 | locus YBR231C, strain swc5, active compounds read low 1.02 | locus YBR279W, strain paf1, active compounds read low 1.01 | locus YCL011C, strain gbp2, active compounds read low 1.01 | locus YCL016C, strain dcc1, active compounds read low 0.998 | locus YCL061C, strain MRC1, active compounds read low 1.02 | locus YCL069W, strain vba3, active compounds read low 1.02 | locus YCR088W, strain abp1, active compounds read low 1.01 | locus YDL005C, strain med2, active compounds read low 1.01 | locus YDL040C, strain nat1, active compounds read low 1.02 | locus YDR001C, strain nth1, active compounds read low 1.02 | locus YDR069C, strain doa4, active compounds read low 1.04 | locus YDR137W, strain rgp1, active compounds read low 1.01 | locus YDR159W, strain sac3, active compounds read low 1.06 | locus YDR195W, strain ref2 1.02 | locus YDR297W, strain sur2, active compounds read low 1.05 | locus YDR334W, strain swr1, active compounds read low 1.02 | locus YDR335W, strain msn5, active compounds read low 1.01 | locus YDR392W, strain spt3, active compounds read low 0.927 | locus YEL003W, strain gim4, active compounds read low 1.03 | locus YEL037C, strain rad23, active compounds read low 1.01 | locus YEL061C, strain CIN8 (second series), active compounds read low 1.02 | locus YER015W, strain faa2, active compounds read low 1.03 | locus YER016W, strain bim1, active compounds read low 1.03 | locus YER111C, strain swi4, active compounds read low 1.02 | locus YER155C, strain BEM2 (second series), active compounds read low 1.02 | locus YFR010W, strain ubp6, active compounds read low 1.04 | locus YGL167C, strain pmr1, active compounds read low 1.02 | locus YGL173C, strain kem1, active compounds read low 1.03 | locus YGL227W, strain vid30, active compounds read low 1.03 | locus YGL240W, strain doc1, active compounds read low 1.02 | locus YGL253W, strain hxk2, active compounds read low 1.03 | locus YHR013C, strain ard1, active compounds read low 1.03 | locus YHR027C, strain rpn1, active compounds read low 1.02 | locus YHR030C, strain SLT2, active compounds read low 1.07 | locus YHR079C, strain IRE1, active compounds read low 1.05 | locus YHR142W, strain chs7, active compounds read low 1.03 | locus YJL092W, strain hpr5, active compounds read low 1.02 | locus YJL095W, strain BCK1 (second series), active compounds read low 1.02 | locus YJL095W, strain BCK1, active compounds read low 1.06 | locus YJL115W, strain asf1, active compounds read low 1.01 | locus YJL129C, strain trk1, active compounds read low 1.03 | locus YJL154C, strain vps35, active compounds read low 1.02 | locus YJL164C, strain tpk1, active compounds read low 0.994 | locus YJL166W, strain qcr8, active compounds read low 1.02 | locus YJL187C, strain SWE1, active compounds read low 1.01 | locus YJR066W, strain TOR1, active compounds read low 0.974 | locus YKL160W, strain elf1, active compounds read low 0.996 | locus YKR026C, strain gcn3, active compounds read low 1.02 | locus YKR091W, strain srl3, active compounds read low 1.01 | locus YLL001W, strain dnm1, active compounds read low 1.01 | locus YLL026W, active compounds read low 1.02 | locus YLL041C, strain sdh2, active compounds read low 1.01 | locus YLR027C, strain aat2, active compounds read low 1.01 | locus YLR113W, strain HOG1, active compounds read low 1.05 | locus YLR221C, strain rsa3, active compounds read low 1.03 | locus YLR258W, strain gsy2, active compounds read low 1.05 | locus YLR262C, strain YPT6 (second series), active compounds read low 1.02 | locus YLR320W, strain mms22, active compounds read low 1.03 | locus YLR342W, strain FKS1, active compounds read low 1.03 | locus YLR357W, strain rsc2, active compounds read low 1.05 | locus YLR370C, strain arc18, active compounds read low 1.04 | locus YLR384C, strain iki3, active compounds read low 1 | locus YML120C, strain ndi1, active compounds read low 1.01 | locus YMR058W, strain fet3, active compounds read low 1.02 | locus YMR125W, strain sto1, active compounds read low 1.01 | locus YMR129W, active compounds read low 1.01 | locus YMR205C, strain PFK2, active compounds read low 1.02 | locus YMR231W, strain pep5, active compounds read low 1.02 | locus YNL071W, strain lat1, active compounds read low 1.02 | locus YNL183C, strain NPR1, active compounds read low 0.974 | locus YNL209W, strain ssb2, active compounds read low 1.01 | locus YNL248C, strain rpa49, active compounds read low 1.06 | locus YNL322C, strain KRE1 (second series), active compounds read low 1.02 | locus YNR049C, strain mso1, active compounds read low 1.02 | locus YOR001W, strain rrp6, active compounds read low 1.03 | locus YOR070C, strain gyp1, active compounds read low 1.01 | locus YOR080W, strain dia2, active compounds read low 1.02 | locus YOR083W, strain WHI5, active compounds read low 1 | locus YOR106W, strain vam3, active compounds read low 1 | locus YOR231W, strain MKK1, active compounds read low 1.07 | locus YOR265W, strain rbl2, active compounds read low 1.01 | locus YOR270C, strain vph1, active compounds read low 1.06 | locus YOR290C, strain snf2, active compounds read low 0.978 | locus YPL051W, strain arl3, active compounds read low 1.03 | locus YPL078C, strain atp4, active compounds read low 0.99 | locus YPL106C, strain sse1, active compounds read low 1 | locus YPL240C, strain hsp82, active compounds read low 1.02 | locus YPL256C, strain CLN2, active compounds read low 1.04
